Most compounds without a hit are left out; they make up all but 3.3% or so of the library.
MazEF act = MazEF (E. coli) toxin RNase activation; P0AE70; 350,000 compounds, 0.32% hits; FAM/BHQ RNA-DNA oligo cleavage fluorescence, 5 h; AID 504720; activation, % at 20 µM; in the data active means activation above about 50%
BoNT F protease = inhibitors of Botulinum neurotoxin F light chain protease; 360,000 compounds, 0.22% hits; Multiplex microsphere protease cleavage assay, flow cytometry; inhibition, % at 10 µM; in the data active means inhibition above about 35%, passing the limit was not always enough; inconclusive means no clear call, values can overlap the other calls
PriA SSB inh = inhibitors of Klebsiella pneumoniae PriA binding to SSB C-terminal tail. AID 1272365. inhibition, % at 33 µM. 430,000 compounds, 0.6% hits. AlphaScreen SSBct-PriA binding, biotinylated peptide; in the data active means inhibition mostly above about 37%, no sharp cut-off; inactive means mostly below about 20%
Anthrax LF inh2 = blocks Bacillus anthracis lethal factor protease | multiplex microsphere protease cleavage assay, LF | inhibition, % at 10 µM | 360,000 compounds, 0.12% hits | AID 588501
Target sequence (P15917 whole entry, looked up): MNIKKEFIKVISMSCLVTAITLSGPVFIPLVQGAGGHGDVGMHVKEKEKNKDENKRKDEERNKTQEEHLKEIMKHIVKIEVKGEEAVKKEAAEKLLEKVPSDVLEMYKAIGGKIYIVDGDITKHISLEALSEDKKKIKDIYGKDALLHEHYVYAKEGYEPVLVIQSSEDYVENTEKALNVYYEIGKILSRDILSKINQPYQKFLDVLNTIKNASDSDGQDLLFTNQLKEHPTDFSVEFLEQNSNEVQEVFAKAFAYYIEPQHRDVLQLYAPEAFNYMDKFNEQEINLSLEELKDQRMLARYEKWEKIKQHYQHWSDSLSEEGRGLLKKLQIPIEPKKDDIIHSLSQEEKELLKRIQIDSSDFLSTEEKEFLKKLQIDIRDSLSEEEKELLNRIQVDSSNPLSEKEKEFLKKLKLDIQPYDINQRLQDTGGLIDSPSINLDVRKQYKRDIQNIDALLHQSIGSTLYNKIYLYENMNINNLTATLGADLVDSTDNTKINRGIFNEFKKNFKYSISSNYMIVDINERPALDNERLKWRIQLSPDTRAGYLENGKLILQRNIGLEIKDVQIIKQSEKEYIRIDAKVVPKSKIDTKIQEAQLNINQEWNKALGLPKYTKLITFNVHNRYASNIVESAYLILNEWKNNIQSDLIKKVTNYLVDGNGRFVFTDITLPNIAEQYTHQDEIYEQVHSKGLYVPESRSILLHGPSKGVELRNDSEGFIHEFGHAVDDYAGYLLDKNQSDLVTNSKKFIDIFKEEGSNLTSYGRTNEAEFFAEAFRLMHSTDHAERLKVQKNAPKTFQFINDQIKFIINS
Bead autofluor = counter-screen for toxin protease inhibitors: compound fluorescence. compound autofluorescence counterscreen, microsphere flow cytometry; stronger effect = higher value. fluorescence intensity (concentration not given with the values). 360,000 compounds, 3.1% hits; in the data active means fluorescence intensity above about 16000; inconclusive means no clear call, values can overlap the other calls
BoNT A protease = blocks Botulinum neurotoxin A light chain protease; 360,000 compounds, 0.17% hits; inhibition, % at 10 µM; multiplex microsphere protease substrate cleavage, flow cytometry
Of the large screens only hits and unclear results are named; the others gave an inactive call. Unless noted, no stated cut-off is given here; in the data, active means inhibition above about 30%; inconclusive means no clear call, values can overlap the other calls; inactive means below that.

Cc1cc(N2CCCC2)nc(Nc2ccc(NS(=O)(=O)c3ccc(I)cc3)cc2)n1	PriA SSB inh 44 (no result: MazEF act, BoNT F protease, Anthrax LF inh2, Bead autofluor, BoNT A protease)
CC(=O)c1cccc(NC(=O)CSCc2ccccc2)c1	Bead autofluor 16402
CCn1cc(C(=O)N2CC(C)CC(C)C2)c(=O)c2cc(S(=O)(=O)N(C)C)ccc21 (configuration not stated)	none
O=C(O)CCC(=O)OCC1CCCCC1	Bead autofluor 19321, BoNT A protease inconclusive
Cc1cc(C)c2c(c1)sc(=NC(=O)CN1C(=O)c3ccccc3C1=O)n2C	none (no result: MazEF act, BoNT F protease, Anthrax LF inh2, Bead autofluor, BoNT A protease)
CC(=O)NC(CSC(CC(=O)c1ccco1)c1ccc(C)cc1)C(=O)O (configuration not stated)	MazEF act 249
CO[C@@H](CNC(=O)c1ccc(S(=O)(=O)N(C)C)cc1)c1ccsc1	none (no result: MazEF act, BoNT F protease, Anthrax LF inh2, Bead autofluor, BoNT A protease)
CCOC(=O)c1c(-c2ccc(C)o2)csc1NC(=O)CSc1ncnc2sc3c(c12)CCCC3	none (no result: MazEF act, BoNT F protease, Anthrax LF inh2, Bead autofluor, BoNT A protease)
COC(CNC(=O)CN1C(=O)CCC1=O)c1ccc(C)s1 (configuration not stated)	none (no result: MazEF act, BoNT F protease, Anthrax LF inh2, Bead autofluor, BoNT A protease)
CCOC(=O)CSc1nnc(CNC(=O)c2cc(OCC)c(OCC)c(OCC)c2)n1C	Bead autofluor 23875
CCc1ccccc1NS(=O)(=O)c1c[nH]c(=O)[nH]c1=O	none (no result: MazEF act, BoNT F protease, Anthrax LF inh2, Bead autofluor, BoNT A protease)
Fc1cc(NC(=S)N2CCN(c3ccccc3F)CC2)ccc1Cl	none (no result: MazEF act, BoNT F protease, Anthrax LF inh2, Bead autofluor, BoNT A protease)
Cc1ccccc1-n1nc(C)c2cc(C(=O)N3CCOCC3)sc21	Bead autofluor 23082, BoNT A protease inconclusive
O=C(CSc1cccc2cccnc12)c1ccc([N+](=O)[O-])cc1	PriA SSB inh 58 (no result: MazEF act, BoNT F protease, Anthrax LF inh2, Bead autofluor, BoNT A protease)
CCN(CC)c1ccc(/C=C2\C(=O)c3ccc(C(=O)O)cc3C2=O)cc1	MazEF act 52.1, BoNT F protease 63.8, Anthrax LF inh2 37.3
CC(=O)c1cccc(NC(=O)Nc2ccc(C(=O)N3CCCC3)cc2)c1	Bead autofluor 22040
CC(C)n1c(-c2cccc(Br)c2)nc2ccccc21	none (no result: MazEF act, BoNT F protease, Anthrax LF inh2, Bead autofluor, BoNT A protease)
COc1ccc(OC)c2sc(NCCN3CCOCC3)nc12	none (no result: MazEF act, BoNT F protease, Anthrax LF inh2, Bead autofluor, BoNT A protease)
CCc1nnc(NC(=O)CSc2nnc3scc(-c4ccc(C)cc4)n23)s1	Bead autofluor 21013
Cc1ccc(S(=O)(=O)N(CC(=O)O)Cc2ccccc2)cc1	none
O=C(Oc1c(Cl)cc(Cl)c2ccccc12)N1CCCCC1	none
Cc1cccc(N(C(=O)Nc2ccccc2)C2=NCC(C)S2)c1 (configuration not stated)	none
COc1cccc(OC)c1C(=O)Nc1nc(-c2cc3ccccc3oc2=O)cs1	none (no result: MazEF act, BoNT F protease, Anthrax LF inh2, Bead autofluor, BoNT A protease)
O=C(O)CCc1ccc(-c2cccs2)n1NC(=O)c1ccccc1Br	Bead autofluor 23254
O=C(Oc1ccccc1C(=O)N1CCOCC1)c1ccc(Br)cc1	Bead autofluor 20205, BoNT A protease inconclusive
COc1cccc(OCc2nnc(SCC(=O)NCc3ccco3)n2CCc2ccccc2)c1	Bead autofluor 20143
COc1ccc(C2=NOC(COc3ccc4c(C)cc(=O)oc4c3)C2)c(OC)c1 (configuration not stated)	Anthrax LF inh2 inconclusive
CCSC1=C(C#N)C(c2cccs2)C(C(=O)OC)=C(C)N1 (configuration not stated)	Bead autofluor 22477, BoNT A protease inconclusive
COC(=O)COc1ccc(Oc2cc(C)nc(SC)n2)nn1	Bead autofluor 21755, BoNT A protease inconclusive
Cc1cccc(NC(=S)NCc2cccn2C)c1	none
CSc1ccccc1C(=O)NCc1cc(-c2ccco2)on1	none (no result: MazEF act, BoNT F protease, Anthrax LF inh2, Bead autofluor, BoNT A protease)
CCOC(=O)c1cc(-c2ccc(OC)cc2)nc2c1c(C)nn2CCC#N	Bead autofluor 20850, BoNT A protease inconclusive
CCOC(=O)N1CCc2c(sc(NC(=O)c3ccc(Br)s3)c2C(=O)OC)C1	none (no result: MazEF act, BoNT F protease, Anthrax LF inh2, Bead autofluor, BoNT A protease)
CCNC(=O)n1nccc1C(C)Oc1cccc(C(F)(F)F)c1 (configuration not stated)	Bead autofluor 21560
O=c1cc(C(F)(F)F)nc(-c2ccccc2)[nH]1	Bead autofluor 21831, BoNT A protease inconclusive
O=[N+]([O-])/C=C/c1cn(Cc2ccc(Cl)cc2)c2ccccc12	BoNT A protease 39
COc1ccccc1N=Cc1sc(=S)n(C2CCCC2)c1O	none (no result: MazEF act, BoNT F protease, Anthrax LF inh2, Bead autofluor, BoNT A protease)
CCCCN1CC[C@H]2C=CC[C@@H](C(=O)N3CCOCC3)[C@H]2C1=O	none
CCCN1CCCc2cc(CCNS(=O)(=O)c3ccc(Br)cc3)ccc21	PriA SSB inh 52 (no result: MazEF act, BoNT F protease, Anthrax LF inh2, Bead autofluor, BoNT A protease)
COc1ccc(Cl)cc1C(=O)O/N=C(\N)c1ccccn1	BoNT F protease inconclusive, Anthrax LF inh2 33
Cc1cc(C)n(CC(O)COc2ccc3c(c2)CCC3)n1 (configuration not stated)	none (no result: MazEF act, BoNT F protease, Anthrax LF inh2, Bead autofluor, BoNT A protease)
Cc1ccc(C(=O)c2c(C)oc3c2C(=O)C(=O)c2ccccc2-3)cc1	none
Cc1cc(N2CCC(C(=O)N3CCN(c4cccc(C)c4C)CC3)CC2)n2ncnc2n1	Bead autofluor 17532
COc1ccc(CNC(=O)NCCNC(=O)c2ccc(NC(C)=O)cc2)cc1	none (no result: MazEF act, BoNT F protease, Anthrax LF inh2, Bead autofluor, BoNT A protease)
O=C(CC(SCc1ccco1)c1ccc(F)cc1)c1ccco1 (configuration not stated)	none (no result: MazEF act, BoNT F protease, Anthrax LF inh2, Bead autofluor, BoNT A protease)

From PubChem BioAssay
